High-throughput results as filed in PubChem BioAssay.
The list is not random: actives were taken first. Their share in the collection is about 7.3%.
Luc counter: blocks Kinase-Glo luciferase, a counter-screen artifact | Q27757 | Kinase-Glo luciferase, ATP luminescence, 8 min | Potency, µM (series often up to 38.3 µM), for the others: at the top dose activity change, negative = inhibition, most hits filed as inhibitors | 200,000 compounds, 0.28% hits | AID 1379; also: % is scaled to controls: 0 for no effect and ±100 for the full control effect; nearly all actives have a fitted effect of over 60% in size
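Compounds were added to a substrate mix at pH 7.2 (50 mM imidazole, 10 uM ATP, within the enzyme's linear range), followed by Kinase-Glo detection reagent; luminescence was measured after 8 minutes at ambient temperature.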
Rab9 prom act: activates the Rab9 promoter; Huh7 Rab9 promoter-luciferase reporter, luminescence, 24 h; Potency, µM (titrated, usually from 9.22 µM), without a hit: top-dose activation, negative = inhibition, usual class: activators; 320,000 compounds, 2.8% hits; also: % of control where 0% means no effect; nearly all actives have a fitted effect of over 60% in size
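Using Huh7 cells stably transfected with Rab9 promoter–luciferase, compounds were incubated 24 h at 37 °C, 5% CO2; luciferase luminescence was read 10 min after reagent addition.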
NPC1 promoter act: activates the NPC1 promoter. 320,000 compounds, 2.4% hits. Potency, µM (doses to about 9.22 µM), for inactives: at the highest dose activation, usual class: activators. Huh7 NPC1 promoter luciferase reporter, 24 h; also: % of control where 0% means no effect; nearly all actives have a fitted effect of over 60% in size
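Luminescence from an NPC1 promoter-driven luciferase reporter in stably transfected Huh7 cells was measured after 24 h compound treatment at 37 °C, followed by 10 min ambient incubation with luciferase detection reagent.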
SMN2 splice enh: enhancers of SMN2 splice variant expression. HEK293 SMN2-luciferase splicing reporter, luminescence, 30-36 h. Potency, µM (top dose mostly 46.1 µM), for inactives: at the top dose activity change, positive = activation, actives largely listed as activators. 210,000 compounds, 2.8% hits. AID 1458; also: % of control where 0% means no effect; nearly all actives have a fitted effect of over 55% in size
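HEK293 cells carry an SMN2 […]–luciferase reporter in which exon 7 inclusion puts luciferase in frame. Cells were plated 10-12 h before compound addition, then incubated 30-36 h at 37C. ONE-Glo luminescence was read; sodium butyrate at 4.5 mM final served as control.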
FLuc modulator: firefly luciferase modulation, counter-screen for miR-21 project; P08659; purified FLuc, Km substrates, luminescence inhibition; Potency, µM (top dose mostly 57.5 µM), without a hit: top-dose activity change, negative = inhibition, usual class: inhibitors; 360,000 compounds, 6.9% hits; AID 588342;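 also: plate controls were vehicle for no effect and reference inhibitor for full effect; nearly all actives have a fitted effect of over 55% in size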
Target sequence (P08659 whole entry, looked up): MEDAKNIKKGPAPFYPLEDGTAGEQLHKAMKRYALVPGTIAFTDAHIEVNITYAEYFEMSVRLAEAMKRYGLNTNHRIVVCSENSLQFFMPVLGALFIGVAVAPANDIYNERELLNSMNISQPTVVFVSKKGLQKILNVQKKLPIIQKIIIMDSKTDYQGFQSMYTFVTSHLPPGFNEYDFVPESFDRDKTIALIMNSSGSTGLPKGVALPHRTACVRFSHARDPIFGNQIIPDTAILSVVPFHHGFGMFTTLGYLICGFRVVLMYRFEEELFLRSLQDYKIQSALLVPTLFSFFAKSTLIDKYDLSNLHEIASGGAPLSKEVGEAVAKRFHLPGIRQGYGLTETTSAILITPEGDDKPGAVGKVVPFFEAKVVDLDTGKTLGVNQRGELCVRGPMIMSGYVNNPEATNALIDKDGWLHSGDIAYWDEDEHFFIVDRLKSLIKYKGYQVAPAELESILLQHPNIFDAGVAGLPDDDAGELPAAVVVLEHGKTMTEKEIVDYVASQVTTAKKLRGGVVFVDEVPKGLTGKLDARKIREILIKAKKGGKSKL
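Purified P. pyralis luciferase, 10 nM final, with Km-level 10 uM D-luciferin and 10 uM ATP in 50 mM Tris acetate pH 7.5, 10 mM Mg acetate, 0.01% Tween-20, 0.05% BSA; 6-point qHTS titration about 60 µM downward; luminescence read.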
ELG1 genotoxic: genotoxicity induction in ELG1-luciferase HEK293T cells; HEK293T ELG1-luciferase reporter, luminescence, 16 h; 330,000 compounds, 1.3% hits; AID 504466; Potency, µM (titrated, usually from 46 µM), without a hit: at the highest dose activity change, positive = activation, most hits filed as activators; also: % of control where 0% means no effect; nearly all actives have a fitted effect of over 60% in size
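HEK293T cells expressing luciferase-tagged ELG1 were exposed to compound or DMSO vehicle for 16 hr at 37 °C and 5% CO2. Luciferase activity was then measured with ONE-Glo after 30 min at room temperature.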
Starred values were filed as active, the others as inactive; ? = inconclusive; nt = no result given; [ ] = remark or other dose. Calls follow the shape of the dose curve; as a rule, active = well fitted curve in the direction sought with a large enough effect; inconclusive = small, poorly fitted or top-dose-only effect, or another doubt; inactive = no such curve, though single readings can be large; an effect the other way counts as inactive or inconclusive. Potency is read from the fitted curve at half-maximal effect.

SMILES	Luc counter	Rab9 prom act	NPC1 promoter act	SMN2 splice enh	FLuc modulator	ELG1 genotoxic
COc1ccc(O)c(/C=N/Nc2nc(Nc3ccccc3)nc(-n3nc(C)cc3C)n2)c1	0.2%	-5.4%	10.1%	-22.0%	9.53µM*	-10.0%
COc1cccc(NC(=O)Cn2c(=O)n(CCCC(=O)NCc3ccc4c(c3)OCO4)c(=O)c3ccccc32)c1	nt	nt	nt	-6.0%	-0.4%	nt
COc1ccc(NC(=O)c2c(NCc3sccc3C)sc3c2CCCCC3)c(OC)c1	nt	nt	nt	nt	-17.4%	nt
Cc1cccc2[nH]c(-c3ccc(NC(=O)c4ccco4)cc3)nc12	?	1µM*	2.24µM*	14.1µM*	4.78µM*	?
CC(C)(C)C(=O)Nc1nnc(SCc2ccc(F)cc2)s1	0.9%	18.5%	17.4%	-17.6%	?	?
COc1ccc(Cc2c(C)nn(-c3nc(C)c(C(=O)Nc4cccc(C(C)=O)c4)s3)c2C)cc1	nt	nt	nt	nt	-10.2%	nt
C(=N\Nc1nc(-c2cccnc2)nc2ccccc12)/c1ccccc1	nt	18.6%	14.2%	nt	1.35µM*	-3.5%
CCc1ccc(S(=O)(=O)c2nnn3c2nc(N(CC)Cc2ccccc2)c2cc(Cl)ccc23)cc1	nt	nt	nt	-2.4%	-6.0%	nt
CC1CCc2c(sc(NC(=O)C3=COCCO3)c2C(N)=O)C1 (centres undefined)	nt	1.58µM*	2.51µM*	nt	0.757µM*	?
CCOc1ccc(C(=O)Nc2cc(C)on2)cc1OCC	-2.8%	1.4%	-1.0%	-3.2%	2.8%	11.7%
CCc1ccc(-c2nc(CSCC(=O)NCc3ccc(C)cc3)c(C)o2)cc1	nt	nt	nt	-37.0%	19µM*	nt
Cc1cccc(C(=O)Oc2ccc3ccc(O)cc3c2)c1	nt	0.3%	7.6%	nt	23.9µM*	0.9%
O=C(N/N=C/c1cccc([N+](=O)[O-])c1)c1cccc2cc[nH]c12	1.1%	1.3%	-0.2%	17.4%	6.8%	7.2%
CCN(CC)c1cc(C)c2cc(NC(=O)/C=C/c3ccccc3OC(C)C)ccc2n1	nt	nt	nt	2.5%	-3.0%	nt
Cc1ccccc1Nc1c(-c2ccncc2)nc2ccc(Cl)cn12	-2.1%	12.2%	-6.8%	10µM*	-4.5%	-8.9%
Cc1ccc(-c2nc3ncccc3o2)cc1NC(=O)C(C)(C)C	nt	0.5%	0.7%	nt	2.2%	0.2%
C/C(=N\NC(=O)c1ccccn1)c1ccc(Cl)cc1	nt	0.562µM*	0.794µM*	nt	2.39µM*	?
O/N=C1/CC/C(=N\O)c2nn(-c3ccccc3)nc21	?	23.5%	17.9%	?	?	10.7%
O=C1CCSC2(C(=O)N(Cc3ccc(F)cc3)c3ccccc32)N1c1ccc(Cl)cc1 (centres undefined)	nt	nt	nt	nt	-14.6%	nt
Cn1cnc([N+](=O)[O-])c1Sc1nc(N)nc2c1ncn2[C@H]1C[C@H](O)[C@@H](CO)O1	-6.7%[7.66 µM]	nt	nt	-28.1%[9.22 µM]	nt	nt
C/C(=N\NC(=O)c1ccoc1C)c1ccccc1	nt	2µM*	2.51µM*	nt	10.7µM*	?
Cc1nc(NC(=O)c2ccc3c(c2)OCO3)ccc1Br	-24.9%	3.55µM*	3.16µM*	11.2µM*	9.53µM*	?
O=C(O)c1ccc(NC2=C/C(=N/S(=O)(=O)c3ccccc3)c3ccccc3C2=O)cc1	-27.5%	-39.5%	-39.9%	-102.8%	15.1µM*	-16.3%
O=C(c1c[nH]c2ccccc12)N1CCN(c2ccccc2)CC1	3.7%	14.3%	-1.2%	13.8%	-15.9%	-5.3%
O=C(NC(=S)Nc1cccnc1Cl)c1ccc(Cl)cc1	nt	?	?	nt	16.9µM*	?
SMILES	Luc counter	Rab9 prom act	NPC1 promoter act	SMN2 splice enh	FLuc modulator	ELG1 genotoxic
CC(C)(Oc1ccc(Cl)cc1)C(=O)Nc1nnc2n1CCS2	nt	nt	nt	nt	-0.9%	nt
CCn1nc(C)c2c(-c3ccccc3)cc(=O)n(C(C)C(=O)NCc3ccc(C)cc3)c21 (centres undefined)	nt	nt	nt	nt	-11.5%	nt
O=c1[nH][nH]cc1C=Nc1cc(Cl)ccc1O	-0.9%	-7.4%	-11.7%	40.8%	-1.7%	0.0%
O=C(NCCO)c1cccc(Cl)c1	-2.8%	0.0063µM*	?	-2.4%	4.4%	nt
CN(C)c1ccc(C(=O)N=c2sccn2C)cc1[N+](=O)[O-]	nt	3.16µM*	2.24µM*	nt	9.53µM*	9.2µM*
CC(C)CN(C(=O)COC(=O)CNC(=O)c1sc2ccccc2c1Cl)C1CCS(=O)(=O)C1 (centres undefined)	nt	-6.0%	-1.5%	nt	12µM*	1.7%
CCOC(=O)c1ccc(Nc2cnc3ccccc3n2)cc1	-1.2%	1.78µM*	2.24µM*	12.6µM*	2.39µM*	9.2µM*
CCc1ccc(-c2nc(CS(=O)CC(=O)O)c(C)o2)cc1 (centres undefined)	nt	?	24.4%	nt	21.3µM*	?
CC(C)(C)c1ccc(-c2nc(C#N)c(NCc3cccnc3)o2)cc1	2.9%	?	9.7%	-17.9%	10.7µM*	?
CC(C)C(=O)OCC(=O)Nc1ccc(N=Nc2ccccc2)cc1	3.6%	0.794µM*	2.51µM*	11.2µM*	?	20.6µM*
CCCc1ccc(C(=O)CCC(=O)O)cc1	-4.9%	4.9%	7.6%	-5.9%	23.9µM*	19.1%
CS(=O)(=O)c1ccc(C(=O)Nc2cccc(-c3nc4ccccc4[nH]3)c2)cc1	nt	0.8%	-7.8%	nt	23.9µM*	-3.5%
O=C(Nc1cccc(Br)c1)c1ccc(OC2CSC2)cc1	?	2.24µM*	?	73.8%	2.69µM*	3.26µM*
COc1ccccc1-n1c(/C=C/c2c(C)n(C)c3ccccc23)nc2ccccc2c1=O	nt	nt	nt	2.5%	-8.0%	nt
Cc1cc(C)c(S(=O)(=O)/N=C2\C=C(Nc3ccc(C(=O)O)cc3)C(=O)c3ccccc32)c(C)c1	nt	-37.0%	-28.3%	nt	?	-33.7%
N/C(=N\OC(=O)c1cccc(Br)c1)c1ccccc1	-8.9%	2.1%	18.6%	?	0.849µM*	?
N#CCCN(C(=O)COC(=O)CNC(=O)c1ccc(-c2ccccc2)cc1)c1ccc(F)cc1	nt	2.9%	-6.6%	nt	23.9µM*	1.7%
CC1(C)Cc2c(cnn2-c2ccc(F)cc2)C(NC(=O)CN2CCCCC2=O)C1 (centres undefined)	nt	-8.5%	-0.2%	nt	19µM*	6.1%
COc1cc(C(=O)Oc2ccccc2/C=N/NC(=O)c2ccc(C)cc2)cc(OC)c1OC	0.3%	?	?	-64.7%	6.01µM*	17.2%
Brc1ccc(-c2noc(COc3ccc4c(c3)CCC4)n2)o1	2.5%	-1.7%	-1.3%	0.2%	?	?
CCC(Sc1nnc(C)n2c1cc1occc12)C(=O)Nc1ccccc1OC (centres undefined)	nt	nt	nt	nt	0.2%	nt
CC(C=O)Cc1ccc(C(C)(C)C)cc1 (centres undefined)	nt	nt	nt	13.3%	nt	nt
CCOc1ccc(-n2cc(-c3ccccc3)c3c(N4CCN(c5ccccc5OC)CC4)ncnc32)cc1	nt	nt	nt	nt	0.8%	nt
CCC(=O)Nc1cccc(NC(=O)c2ccc3c(c2)OCCO3)c1	-9.1%	?	?	12.6µM*	16.9µM*	7.2%
CCc1ccc(OC(=O)c2sc3ncn(Cc4cccc(F)c4)c(=O)c3c2C)cc1	nt	nt	nt	nt	-9.4%	nt
CS(=O)(=O)c1cccc(C(=O)Nc2cccc(-c3nc4ccccc4[nH]3)c2)c1	nt	12.8%	19.4%	nt	12µM*	-2.4%
